In the library only some 9% were active in any assay of this set; here they are far more common.
HPGD inh – HPGD (human) dehydrogenase inhibition; P15428; purified HPGD, NADH fluorescence kinetic, PGE2 substrate; Potency, µM, without a hit: at the top dose activity change, negative = inhibition, actives largely listed as inhibitors; 150,000 tested, 4.3% active; AID 894
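NADH formation kinetics: reaction with 30 uM PGE2 and 1 mM NAD+ (final), 20 nM enzyme, Tris-HCl pH 8 with Tween 20, after 15 min compound preincubation at room temperature. Fluorescence change, last versus first of five reads.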
Luc counter – blocks Kinase-Glo luciferase, a counter-screen artifact | Q27757 | Kinase-Glo luciferase, ATP luminescence, 8 min | Potency, µM (titrated, usually from 38.3 µM), inactives show top-dose activity change, negative = inhibition, usual class: inhibitors | 200,000 tested, 0.28% active | AID 1379; active = well fitted curve in the direction sought with a large enough effect; inconclusive = small, poorly fitted or top-dose-only effect, or another doubt; inactive = no such curve, though single readings can be large; an effect the other way counts as inactive or inconclusive; note: nearly all actives have a fitted effect of over 60% in size
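Recombinant Kinase-Glo luciferase, 10 uM ATP (linear range), luciferin; imidazole pH 7.2 / KCl / MgCl2 / Tween / BSA buffer; 8 min RT; luminescence.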
IMPase Li cell – membrane-permeable IMPase blocker, potentiated with lithium; 210,000 tested, 0.35% active; CHO-M1 cells, IP1 TR-FRET (IP-One), carbachol + lithium; Potency, µM (top dose mostly 59.4 µM), for inactives: at the highest dose activity, negative = IMPase inhibition, hits mostly inhibitors; active = well fitted curve in the direction sought with a large enough effect; inconclusive = small, poorly fitted or top-dose-only effect, or another doubt; inactive = no such curve, though single readings can be large; an effect the other way counts as inactive or inconclusive;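 note: IP1 builds up when IMPase is blocked and the TR-FRET signal falls; plate controls were basal vehicle for no effect and high inhibitor control for full effect; nearly all actives have a fitted effect of over 50% in size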
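Readout is a homogeneous TR-FRET IP1 immunoassay (Ex 320, Em 665 and 620), where raised cytosolic IP1 lowers signal. Cells were CHO-M1 treated 30 min at 37C with test compounds plus a little lithium; AC50 values came from Hill-equation fitting.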
ALDH1A1 block – ALDH1A1 (human) enzyme inhibition; Purified ALDH1A1, NADH fluorescence, propionaldehyde substrate; 220,000 tested, 7.3% active; P00352; Potency, µM (top dose mostly 75.3 µM), inactives show at the top dose activity, negative = inhibition, hits mostly inhibitors;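 note: plate controls were no enzyme wells and a reference inhibitor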
Target sequence (P00352 whole entry, looked up): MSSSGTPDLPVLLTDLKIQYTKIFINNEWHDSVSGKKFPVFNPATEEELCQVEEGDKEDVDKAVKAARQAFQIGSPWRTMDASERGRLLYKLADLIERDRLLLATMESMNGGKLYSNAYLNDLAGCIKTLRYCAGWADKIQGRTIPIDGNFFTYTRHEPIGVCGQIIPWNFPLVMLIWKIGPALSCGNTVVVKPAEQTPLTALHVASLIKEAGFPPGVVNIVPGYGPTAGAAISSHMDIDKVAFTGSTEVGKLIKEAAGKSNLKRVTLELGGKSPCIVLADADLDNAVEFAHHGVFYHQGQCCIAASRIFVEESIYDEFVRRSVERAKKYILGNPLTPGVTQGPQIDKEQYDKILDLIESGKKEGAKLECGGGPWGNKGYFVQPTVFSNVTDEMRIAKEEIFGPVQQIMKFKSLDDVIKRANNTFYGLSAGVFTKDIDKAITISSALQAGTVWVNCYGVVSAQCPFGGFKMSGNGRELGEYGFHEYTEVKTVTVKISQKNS
LMNA splice mod – modulators of lamin A splicing; 200,000 tested, 0.01% active; HeLa LMNA splicing GFP/RFP minigene ratio, 48 h; AID 1487; Potency, µM (top dose mostly 46.1 µM), for inactives: at the top dose ratio change, negative = inhibition, actives largely listed as inhibitors; active = well fitted inhibition curve with a large enough effect in the signal ratio, with a control signal flat, not every such curve was filed as active; inconclusive = small, poorly fitted or top-dose-only effect, or effect the other way, or a change in a side signal; the % refers to the signal ratio
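S3 HeLa cells stably expressing lamin A-EGFP splicing minigene plus DsRed2, 600 cells/well, 48 h compound exposure at 37C. Laser-scanning cytometry; analysed as GFP (500-530 nm)/RFP (575-640 nm) total intensity ratio; 0.5% DMSO vehicle.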
The depositor's hits bear a star; u = inconclusive; x = not tested or not shown; [ ] = remark or other dose. Unless noted, calls come from the whole dose curve; as a rule, active = well fitted inhibition curve with a large enough effect (not every such curve was filed as active); inconclusive = small, poorly fitted or top-dose-only effect, or another doubt; inactive = no such curve, though single readings can be large or run the other way. Unless noted, % is set by controls: 0 for no effect and ±100 for the full control effect; potency is the fitted concentration of half-maximal effect.

SMILES	HPGD inh	Luc counter	IMPase Li cell	ALDH1A1 block	LMNA splice mod
CCOC(=O)c1cc(NC(=O)COC)ccc1O	x	-5%	5%	-4%	x
O=C(Nc1ccncc1)c1ccc2c(c1)C(=O)N(C1CCCCC1)C2=O	-11%	-1%	14%[38.3 µM]	7.1µM*	u
COc1ccc2nc(Nc3sc4c(c3C(N)=O)CCCC4)sc2c1	16µM*	0%	1%	8.9µM*	u
CCOC(=O)c1nn(-c2ccccc2C)c(=O)c(C#N)c1C	-2%	-2%	-19%[38.3 µM]	4%	6%
O=C(CC(c1ccco1)C1CCCCC1=O)c1ccco1 (centres undefined)	-1%	-1%	6%[38.3 µM]	25µM*	7%
CNC(=S)N1N=C(c2ccc(C)cc2)CC1c1ccc(N(C)C)cc1 (centres undefined)	x	-1%	6%	25µM*	x
Cc1cc(Nc2ccccc2F)n2nc(C)nc2n1	-16%	1%	8%	4%	14%
CCOC(=O)c1c(C2CC2)csc1NC(=O)COC(=O)c1cc(OC)c(OC)cc1[N+](=O)[O-]	-17%	-1%	10%	-4%	-8%
CCOC(=O)N1CCN(c2c(NCc3cccs3)c(=O)c2=O)CC1	28µM*	0%	1%[38.3 µM]	u	-25%
COc1ccc(CCNC(=O)COC(=O)c2cnc(C)cn2)cc1OC	8%	-2%	4%[38.3 µM]	13µM*	6%
CCN(CC)CCN(C(=O)c1ccc(CN2CCCCC2)o1)C(C(=O)NC1CCCCC1)c1ccc(F)cc1 (centres undefined)	x	1%	2%	0%	x
c1ccc2c(c1)ccc1ncccc12	-8%	-1%	-17%	1%	x
CCCc1ccc(Oc2cn[nH]c2-c2ccc(O)c(C)c2O)cc1	18µM*	-2%	28%[38.3 µM]	5%	u
CNC(=O)CS(=O)CC(=O)Nc1cc(OC(C)C)c(Cl)cc1Cl (centres undefined)	x	-1%	6%	-9%	x
O=C(CC(=O)Nc1ccccn1)Nc1ccccn1	-10%	11%	-8%[38.3 µM]	-4%	2%
Cc1ccc2nc(NC(=O)CSc3nncc(=O)n3N)sc2c1	-11%	-1%	-5%	-9%	-4%
COc1cc2c(cc1OC)-c1cc(N3CCCc4ccccc43)nc(=O)n1CC2	-23%	0%	29%[38.3 µM]	11µM*	-2%
Cc1nc(CSc2nnc(N)s2)cs1	x	-1%	-5%	-1%	9%[46 µM]
O=C(NCc1ccccc1)c1ccc2c(=O)n(CCCN3CCCC3=O)c(=S)[nH]c2c1	-11%	-1%	-9%[38.3 µM]	4.5µM*	11%
CCCn1c(SCC(=O)NCc2ccc(Cl)cc2)n[nH]c1=O	x	1%	-3%	0%	x
O=C(CSc1ncccc1C(=O)Oc1ccccc1Cl)Nc1ccc(C(F)(F)F)cc1Cl	x	x	x	x	2%[46 µM]
CCOC(=O)C1CCN(C(=O)CSc2nnc(-c3ccco3)n2-c2ccccc2)CC1	-4%	2%	-2%[38.3 µM]	4%	0%
Cc1ccc(-n2c(Cc3noc4ccccc34)n[nH]c2=S)cc1	x	5%	10%	14µM*	x
O=c1cc(CO)oc(C(Nc2ccccn2)c2ccccc2Cl)c1O (centres undefined)	x	3%	10%	5µM*	x
COC(=O)c1ccc(C(=O)OC)c(NC(=O)COc2ccccc2OC)c1	-22%	0%	-2%[38.3 µM]	13µM*	-8%
CCOC(=O)c1[nH]c2ccc(Br)cc2c1NC(=O)CCN1CCCC(C)C1 (centres undefined)	-16%	1%	23%	-1%	u
CCCCCCCN(C(=O)CCl)c1cccc(C)c1	-26%	2%	1%	0.22µM*	-14%
Cc1cccc(-n2ncc3c(NCCOCCO)ncnc32)c1	x	x	x	x	-6%[46 µM]

From PubChem BioAssay
